From PubChem
Sampled rows, rich in hits. Any-hit rate of the full collection: about 6.5%.
MARV entry inh – blocks Marburg virus binding to or entry into cells; Marburg virus pseudotyped entry inhibition, cell reporter; Potency, µM (doses to about 37.8 µM), without a hit: at the top dose activity change, negative = inhibition, actives largely listed as inhibitors; 300,000 compounds, 1.8% hits; calls by dose curve; tested in HEK293 cells; further: potency means the concentration at half of the fitted maximal effect
VACV mCherry inh – vaccinia inhibition (mCherry reporter). Potency, µM (doses to about 36.5 µM), without a hit: at the top dose activity change, negative = inhibition, hits mostly inhibitors. 310,000 compounds, 0.63% hits. Vaccinia virus mCherry reporter infection, fluorescence; calls by dose curve; tested in A549 cells; further: potency means the concentration at half of the fitted maximal effect; nearly all actives have a fitted effect of over 35% in size
FMDV inh – foot and mouth disease virus antiviral activity. 410,000 compounds, 1.2% hits. FMDV antiviral cell-based qHTS. Potency, µM (top dose mostly 57.9 µM), inactives show at the top dose activity change, negative = inhibition, hits mostly inhibitors; calls by dose curve; tested in HEK293T cells; further: read-out not given here; potency means the concentration at half of the fitted maximal effect; nearly all actives have a fitted effect of over 45% in size
LASV entry inh – inhibitors of Lassa virus binding or cell entry; Lassa virus pseudotype entry inhibition, cell reporter; Potency, µM (top dose mostly 37.9 µM), inactives show at the top dose activity change, negative = inhibition, usual class: inhibitors; AID 540256; 300,000 compounds, 1.2% hits; calls by dose curve; tested in HEK293 cells; further: potency means the concentration at half of the fitted maximal effect; nearly all actives have a fitted effect of over 50% in size
VACV Venus inh – vaccinia inhibition (Venus reporter); Vaccinia virus Venus reporter expression, fluorescence; Potency, µM (top dose mostly 36.5 µM), without a hit: at the top dose activity change, negative = inhibition, usual class: inhibitors; 330,000 compounds, 0.46% hits; calls by dose curve; tested in A549 cells; further: potency means the concentration at half of the fitted maximal effect; nearly all actives have a fitted effect of over 30% in size
HCMV inh – inhibitors of human cytomegalovirus. HFF cells, HCMV-luciferase reporter, 72 h; active compounds read low. activity change, negative = inhibition, % at 57.5 µM. 410,000 compounds, 4.5% hits. AID 1259415; in the data active means activity change below about -60%; inconclusive means no clear call, values can overlap the other calls; inactive means above about -39%
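Compounds were evaluated in HFFs infected with an HCMV luciferase reporter virus (MOI 1 PFU/cell). Luciferase in lysates collected 72 h post infection served as the replication measure.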
Starred values were filed as active, the others as inactive; i = inactive; ? = inconclusive; / = not tested or not shown; + = active, no number; ! = a repeat was not active; [ ] = remark or other dose. On the % scale 0 is the no-effect control and ±100 the full control effect.

SMILES | MARV entry inh | VACV mCherry inh | FMDV inh | LASV entry inh | VACV Venus inh | HCMV inh
c1cncc(-c2nc(NCCCn3ccnc3)c3ccccc3n2)c1 | ? | -8.2% | -10.6% | -2.9% | -1.4% | -67.2*
Cn1c(=O)c(=O)n(C)c2cc(N3CCCC3)c(NS(=O)(=O)c3ccc(F)cc3)cc21 | ? | -15.9% | -14.3% | 2.2%[46.1 µM] | -10.2% | -25.7
O=C(c1ccccc1)c1ccc(C(=O)N2CCN(c3ccccc3O)CC2)cc1 | / | -13.6% | ? | / | -6.6% | -64.8*
COc1ccc(S(=O)(=O)N2CCCCC2c2cc(C(=O)NCc3ccccc3)no2)cc1 (centres undefined) | / | i | 1.3% | / | -5.6% | -61.5*
O=C(NC1CCCC1)C(c1ccccc1)N(C(=O)c1ccco1)C1CCCC1 (centres undefined) | -21.5% | -14.9% | / | -2.2% | -8.8% | -77.7*
COc1cccc(N2CCN(Cc3nc4scc(-c5ccccc5)c4c(=O)[nH]3)CC2)c1 | ? | ? | ? | ? | ? | -61.5*
O=c1c2sc3ccccc3c2n(Cc2ccccc2)c(=O)n1CCc1ccccc1 | 5.5%[46.1 µM] | -5.5% | 0.0% | 20.3%[46.1 µM] | -11.1% | 21.1
C/C=C(/CCC1NCCc2c1[nH]c1ccccc21)[Si](C)(C)C (centres undefined) | ? | -27.8% | 28.2µM* | ? | ? | 26.0
CCOC(=O)c1oc2ccc(S(=O)(=O)Nc3ccc4c(c3)n(C)c(=O)n4C)cc2c1C | ? | i | / | -26.6% | 0.0% | -64.9*
COc1ccccc1N(C)S(=O)(=O)c1ccc(C(=O)Nc2cc(OC)c(OC)c(OC)c2)cc1 | / | / | ? | / | / | -22.5
CCOc1ccc(S(=O)(=O)N(CC)CC(=O)NCc2ccccn2)cc1C | 11.9%[46.1 µM] | ? | 5.2% | -23.6% | ? | 1.3
CC(C)c1ccc(C2=CC(c3cccc(Cl)c3)n3c(nc4ccccc43)N2)cc1 (centres undefined) | / | -6.3%[7.34 µM] | -75.2% | -16.6%[46.1 µM] | 19.6%[7.34 µM] | -63.2*
COc1cc(Nc2ncc3c(n2)CCN(C(=O)Nc2ccc(C(C)C)cc2)C3)cc(OC)c1OC | / | -10.4% | -18.5% | / | -22.2% | ?
Cc1csc2ncnc(N3CCN(C(=S)Nc4ccc(F)cc4F)CC3)c12 | ? | ? | ? | ? | ? | -76.9*
O=C(C[N+]1(CCO)CCOCC1)c1ccc(F)c2ccccc12 | / | ? | / | / | -29.9% | /
COC[C@H]1CCCN1c1ccc2c(c1)O[C@H](COCc1ccccc1)CN([C@@H](C)c1ccccc1)S2(=O)=O | / | 4.0% | -12.0% | / | 9.3% | 2.3
CC(NC(=O)CCc1nnc(-c2ccc(-c3ccccc3)cc2)o1)c1nc2ccccc2[nH]1 (centres undefined) | ? | -15.9% | ? | ? | -13.2% | -68.4*
Cc1ccc(NC(=O)c2noc3c2CCCCC3)cc1 | ? | / | -33.3% | 14.6µM* | / | 71.7
CCOC(=O)c1c(C)[nH]c(C(=O)OCc2ccccc2)c1C | ? | -8.0% | 22.9% | ? | -17.1% | 24.5
CCOc1ccc(CNC(=O)C2CCCN(c3nn4cc(-c5ccc(F)cc5)nc4s3)C2)cc1 (centres undefined) | / | -18.4% | -9.8% | ? | -20.4% | +
Cc1ccccc1NC(=O)CN1C(=O)NC2(CCCCCCC2)C1=O | -0.3% | -3.5% | -11.1% | 4.2% | -23.2% | -97.5*
Cc1cc(C(=O)CCl)c(C)n1CCc1ccc(Cl)cc1 | ? | -11.6% | 22.4µM* | ? | -15.8% | -98.3*
COc1ccc(CN2CCN(S(=O)(=O)c3ccc(F)cc3)CC2)cc1OC | -1.5% | -9.3% | -29.7% | -24.2% | -16.7% | -60.2*
CNC[C@@H](C)NC[C@@H](Cc1ccccc1)NCCc1ccccc1 | / | -11.8% | -10.8% | / | -18.3% | -26.8
O=C(CNCc1ccccc1Cl)Nc1ccccc1N1CCCCC1 | ? | i | -21.8% | 20.0%[46.1 µM] | 5.5% | -12.5
SMILES | MARV entry inh | VACV mCherry inh | FMDV inh | LASV entry inh | VACV Venus inh | HCMV inh
COc1cc(NC(=O)Cn2cc(S(=O)(=O)N3CCC(C)CC3)c3ccccc3c2=O)cc(OC)c1OC | 10µM* | -19.5% | 0.0% | -26.3%[46.1 µM] | -8.8% | -12.4
COc1ccc(C(=O)/C=C/c2ccc(OC)c(Cn3nnc4ccccc43)c2)cc1 | ? | 12.6µM* | 12.6µM* | ? | ? | ?
COC(=O)C1=C(C)N(Cc2ccco2)C(=O)/C1=C\c1ccc(N(C)C)cc1 | ? | -12.6% | -12.2% | -6.2% | 8.6% | -22.9
Cc1cccc(N2CCN(C(=O)C3CCN(c4ncnc5c4nc4n5CCCCC4)CC3)CC2C)c1 (centres undefined) | ? | ? | 31.6µM* | 10µM* | ? | -96.1*!
O=C1Nc2ccc(F)cc2C12OCCO2 | 1.1%[46.1 µM] | -20.8% | -6.0% | 15.1%[46.1 µM] | 5.2% | -26.4
CC(C)(C)CCN1CCC(CN2CCNC2=S)CC1 | / | i | -11.7% | / | -15.0% | 2.8
COc1ccc(CCn2c(C)c(C(C)=O)c(C(C)=O)c2C)cc1OC | -1.1% | -11.7% | -13.9% | 1.4% | -14.3% | 3.9
CC1CCN(CC(O)CN2c3ccccc3Sc3ccccc32)CC1 (centres undefined) | / | -16.6% | ? | / | ? | /
Cc1ccc(OCC(=O)OCc2cc(=O)n3nc(-c4cccs4)sc3n2)cc1C | / | -13.9% | -16.3% | -1.7%[46.1 µM] | -1.3% | 5.7
CN(C)c1ncnc2c1ncn2[C@H]1CN(Cc2cccnc2)C[C@@H](CO)O1 | / | 23.4% | -4.6% | / | 7.1% | -20.6
Cc1ccc(O)cc1 | / | -8.2% | 8.8% | / | -10.1% | /
CCOC(=O)C1(Cc2ccc(OC)cc2)CCN(C(=O)CCN2CCCC2=O)CC1 | / | / | 30.7% | / | / | -75.8*
CCCCn1c(C)csc1=Nc1cccnc1 | -13.9% | i | -22.5% | 2.2% | -13.9% | -63.3*
Cc1ccc(/C=C/c2onc(C)c2S(=O)(=O)N2CCC(C(=O)N3CCCCC3)CC2)cc1 | / | -29.3% | -22.0% | / | ? | -38.5
O=C(NCc1ccncc1)[C@@H]1CCCN1C(=O)[C@@H]1CCCN1C(=O)c1cccs1 | / | 27.9% | -14.9% | / | -5.6% | -0.4
CCC(C)C(=O)Nc1nc(C)c(-c2csc(Nc3ccc(Cl)cc3)n2)s1 (centres undefined) | / | ? | 0.0% | / | ? | -90.4*
Cn1cccc/c1=N\c1cccc[n+]1C | / | / | -21.1% | / | / | -73.5*
C#CCCCON=C1C[C@@H](O)[C@H](O)[C@H]2[C@@H]3C(=O)N(C[C@@H]4CCCO4)C(=O)[C@@H]3CC[C@@H]12 | 3.5%[14.2 µM] | / | / | / | / | /
Cc1ccc(C(=O)N2CCc3cc(CNC(=O)c4ccnn4C)ccc32)cc1 | / | -16.2% | ? | ? | ? | -70.2*
COc1ccc2c(c1)Sc1ccccc1N2 | -12.8%[46.1 µM] | 3.1% | 20.8% | 11.6% | 1.6% | -80.7*
CCN(CC)C(=O)CSc1nc(-c2cccs2)cc(-c2cccs2)c1C#N | ? | / | 0.0% | 18.3µM* | / | ?
O=C(Nc1ccc2nc3n(c(=O)c2c1)CCCCC3)c1cc([N+](=O)[O-])ccc1F | / | / | 31.6µM* | / | / | -72.0*
